# ChEMBL document CHEMBL4513146, “CO-ADD screening of Karazin Kharkiv National University (Ukraine) compounds”
# Measured potencies and affinities stand elsewhere.
# What was measured:
# Klebsiella pneumoniae = settings: Concentration 32 ug.mL-1;; ASSAY_TEST Inhibition of Bacterial Growth; detection method Absorption (OD600); MEDIA CAMHB; plate type 384well; NBS; CORNING #3640; time 18 hr
# Candida albicans = settings: Concentration 32 ug.mL-1; ASSAY_TEST Inhibition of Fungal Growth; detection method Absorption (OD530)
# Cryptococcus neoformans = settings: Concentration 32 ug.mL-1; ASSAY_TEST Inhibition of Fungal Growth; detection method Resazurin; Absorption (OD600-OD570); plate type 384well; NBS; CORNING #3640
Structure (SMILES),Inhibition (Klebsiella pneumoniae) [%],Inhibition (Candida albicans) [%],Inhibition (Cryptococcus neoformans) [%]
CSc1cccc(NC(=O)Cn2nc3c(Sc4cccc(F)c4)nccn3c2=O)c1,0.95,3.02,-2.39
Cc1ccc(Sc2nccn3c(=O)n(CC(=O)Nc4ccc(C)c(Cl)c4)nc23)c(C)c1,10.52,-2.58,-26.74
CCc1nnc2c(S(=O)(=O)N(Cc3cccc(C)c3)c3cccc(Cl)c3)cccn12,3.49,3.58,-6.66
CCCCc1ccc(NC(=O)Cn2nc3ccc(-c4ccc(C)c(C)c4)nn3c2=O)cc1,1.79,1.02,-8.31
Cc1ccc(-c2cc3c4nnc(CCC(=O)N5CCC(Cc6ccccc6)CC5)n4ccn3n2)cc1C,14.91,0.82,-35.19
CCOC(=O)c1ccccc1NC(=O)CSc1nnc2ccc(C(=O)Nc3cccc(F)c3)cn12,3.32,0.61,-6.96
COc1ccc(CNC(=O)CSc2nnc3c4cc(-c5ccccc5)nn4ccn23)cc1,15.76,0.38,-28.39
COc1ccccc1-n1ccn2c(SCc3ccccc3Cl)nnc2c1=O,10.5,2.3,-11.71
COc1cccc(-n2ccn3c(SCc4ccc(F)cc4)nnc3c2=O)c1,3.28,1.89,-13.93
CCOC(=O)c1ccc(NC(=O)Cn2nc3ccc(C(=O)Nc4cccc(C)c4)cn3c2=O)cc1,6.83,1.34,-36.79
O=C(CSc1nnc2c(=O)n(-c3ccccc3)ccn12)Nc1ccc(F)cc1,3.51,4.29,-7.32
CCc1ccccc1Sc1nccn2c(=O)n(CC(=O)Nc3cccc(Br)c3)nc12,8.38,2.9,-6.91
CCc1ccc(N(Cc2cccc(OC)c2)S(=O)(=O)c2cccn3cnnc23)cc1,14.16,4.11,-10.89
Cc1ccc(-c2cc3c4nnc(CCC(=O)NCc5ccc(F)c(Cl)c5)n4ccn3n2)cc1C,10.99,2.11,-43.73
COc1ccc(OC)c(NC(=O)Cn2nc3c4cc(-c5ccc(C)c(C)c5)nn4ccn3c2=O)c1,5.66,5.32,-22.06
COc1ccc(CCNC(=O)Cn2nc3c(N4CCOCC4)nccn3c2=O)cc1OC,17.72,2.21,-10.16
COc1cccc(-n2ccn3c(SCC(=O)c4ccc(C)cc4)nnc3c2=O)c1,10.94,3.43,-10.21
CCCCc1ccc(NC(=O)Cn2c(=O)c3nnc(CCC)n3c3ccccc32)cc1,6.31,4.08,-20.48
Cc1ccccc1N1CCN(c2nccn3c(=O)n(CC(=O)NCc4ccc(Cl)cc4)nc23)CC1,7.17,45.71,-4.38
Cc1ccc(C)c(S(=O)(=O)Nc2ccc3nncn3n2)c1,4.11,0.56,-3.83

Structure (SMILES),Inhibition (Klebsiella pneumoniae) [%],Inhibition (Candida albicans) [%],Inhibition (Cryptococcus neoformans) [%]
Cc1ccc(-c2cc3c4nnc(CCC(=O)NCc5ccc(C(F)(F)F)cc5)n4ccn3n2)cc1C,10.93,3.64,-31.79
CCc1ccccc1Sc1nccn2c(=O)n(CC(=O)N3CCN(c4ccccc4F)CC3)nc12,1.78,4.04,-15.46
Cc1ccc(CNC(=O)Cn2nc3c(Oc4ccccc4C)nccn3c2=O)cc1,12.47,1.06,-7.58
Cc1nnc2c(SCC(=O)Nc3ccc(F)cc3F)nc3ccccc3n12,16.48,0.69,-22.98
O=C(Cn1nc2c3sc(N4CCCC4)nc3ncn2c1=O)Nc1ccccc1Br,2.42,1.39,-9.14
COc1cccc(NC(=O)Cn2nc3c(Sc4ccccc4)nccn3c2=O)c1,2.45,7.99,-6.51
CCCc1nnc2c(=O)n(CC(=O)Nc3ccc(Cl)c(Cl)c3)c3ccccc3n12,5.7,0.11,-14.21
Cc1ccc(Oc2nccn3c(=O)n(CC(=O)Nc4cccc(Cl)c4)nc23)cc1,2.02,5.47,-14.56
COc1ccc(NC(=O)Cn2nc3c(SC4CCCCC4)nccn3c2=O)cc1OC,12.09,-2.05,-22.51
CCOc1ccc(C(=O)CSc2nnc3c(=O)n(-c4cccc(OC)c4)ccn23)cc1,2.62,7.56,-12.78
Cc1ccc(NC(=O)Cn2nc3c4c5c(sc4ncn3c2=O)CCCC5)c(Cl)c1,3.19,9.32,-16.36
COc1ccccc1NC(=O)Cn1nc2c(SCc3ccccc3)nccn2c1=O,0.49,5.7,-17.11
COc1ccccc1NC(=O)Cn1nc2c3c4c(sc3ncn2c1=O)CCCC4,5.77,0.98,-22.92
CC(C)Cn1c(=O)c2ccc(C(=O)NC3CCCC3)cc2n2c(=O)n(CC(=O)NC3CCCCC3)nc12,4.14,-1.41,-14.36
COc1ccccc1N1CCN(C(=O)CSc2nnc3c(=O)n(-c4ccccc4)ccn23)CC1,9.27,1.3,-12.92
Cc1ccc(-c2cc3c4nn(CC(=O)Nc5ccc6c(c5)OCCO6)c(=O)n4ccn3n2)cc1C,12.57,1.55,-15.09
COc1ccc(N(Cc2cccc(Cl)c2)S(=O)(=O)c2ccc3nnc(C)n3c2)cc1,12.69,5,-5.62
Cc1cccc(C)c1NC(=O)Cn1nc2c(Sc3cccc(F)c3)nccn2c1=O,4.53,-1.35,-4.17
CCc1ccc(NC(=O)Cn2c(=O)c3nnc(C(C)C)n3c3ccccc32)cc1,8.25,26.99,-22.84
CCOC(=O)c1ccccc1NC(=O)Cn1nc2ccc(Sc3ccc(C)cc3)nn2c1=O,14.69,-1.17,-9.49

Structure (SMILES),Inhibition (Klebsiella pneumoniae) [%],Inhibition (Candida albicans) [%],Inhibition (Cryptococcus neoformans) [%]
COc1ccc(CNC(=O)Cn2nc3c(Sc4ccc(C)cc4C)nccn3c2=O)cc1,6.84,-0.37,-7.66
CCc1nnc2c(S(=O)(=O)N(Cc3cccc(F)c3)c3cccc(C)c3)cccn12,4.33,0.97,-1.17
CCc1ccccc1NC(=O)Cn1nc2c(Sc3ccccc3CC)nccn2c1=O,12.45,3.69,-11.06
COc1ccc(-c2cc3c4nnc(SCC(=O)Nc5cccc(C#N)c5)n4ccn3n2)cc1,2.25,13.14,-16.67
CCc1ccccc1Sc1nccn2c(=O)n(CC(=O)Nc3cccc(C)c3)nc12,4.48,-0.7,-3.25
COc1ccc(C(=O)CSc2nnc3c(=O)n(-c4ccc(F)c(F)c4)ccn23)cc1,16.31,2.03,-11.53
O=c1c2nnc(SCc3ccccc3Cl)n2ccn1-c1ccc(F)c(F)c1,8.56,3.72,-8.25
CCc1ccc(NC(=O)Cn2nc3c4cc(-c5ccc(C)c(C)c5)nn4ccn3c2=O)cc1,5.45,21.77,-12.06
Cc1ccc(-c2cc3c4nn(CC(=O)Nc5ccc(C)c(Cl)c5)c(=O)n4ccn3n2)cc1C,10.5,8.38,-8.69
CCOC(=O)c1ccccc1NC(=O)Cn1nc2c(Oc3cccc(OC)c3)nccn2c1=O,5.46,0.95,-5.16
CC(C)Cn1c(=O)c2sccc2n2c(=O)n(Cc3ccccc3Cl)nc12,3.91,1.39,-28.89
CCC(C)NC(=O)CSc1nnc2c(=O)n(Cc3ccc(F)cc3)ccn12 (stereo not given),6.96,1.05,-22.53
CCOc1ccc(C(=O)CSc2nnc3c(=O)n(-c4ccc(Br)cc4)ccn23)cc1,15.85,8.18,-11.96
COc1cccc(-c2noc(Cn3nc4ccc(-c5ccccc5)nn4c3=O)n2)c1OC,1.06,2.21,-2.99
COc1cccc(-c2nc(CSc3nc4ccccc4n4c(C)nnc34)c(C)o2)c1OC,8.41,0.37,-19.84
Cc1cc2nn(CC(=O)Nc3ccc4c(c3)OCCO4)c(=O)n2c(Nc2ccccc2C)n1,6.73,7.15,-3.99
Cc1ccc(-c2ccc3nn(Cc4ccc(F)cc4Cl)c(=O)n3n2)cc1C,16.15,-0.6,-24.45
COc1ccccc1NC(=O)Cn1nc2n(CCCOC(C)C)c(=O)c3ccccc3n2c1=O,12.77,2.2,-35.55
COc1ccc(-c2cc3c4nn(CC(=O)NCc5ccccc5Cl)c(=O)n4ccn3n2)cc1,14.7,1.1,-29.87
COc1ccc(NC(=O)c2ccc3nn(CC(=O)N4CCN(c5ccccc5)CC4)c(=O)n3c2)cc1,0.73,1.58,-6.91
